Compound activity as filed in PubChem BioAssay.
TDP1 cell CPT = DT40-hTDP1 cell growth loss with CPT; chicken DT40 Tdp1-/-;hTDP1 cells + 20 nM CPT, ATP luminescence, 48 h; Potency, µM (series often up to 46.2 µM), for the others: at the top dose activity change, negative = growth inhibition, hits mostly inhibitors; 12% of 420,000 active; note: potency is the fitted concentration of half-maximal effect; nearly all actives have a fitted effect of over 55% in size
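Cell growth measured by CellTiter-Glo luminescence after a minimum 48 h, 37 C compound exposure with 20 nM CPT in Tdp1-knockout DT40 cells stably expressing hTDP1, seeded 400/well; qHTS titration format.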
HT1080 IDH1KD tx = kills HT-1080 cells with IDH1 knockdown | 2% of 360,000 active | Potency, µM (top dose mostly 46.1 µM), for inactives: at the highest dose activity, negative = toxicity, hits mostly cytotoxic | AID 686971 | HT-1080 IDH1 knockdown viability, ATP luminescence, 48 h;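 note: potency is the fitted concentration of half-maximal effect; 0% = DMSO wells and -100% = cell-free medium wells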
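Using the IDH1-knockdown HT-1080 line run in the same batch and compound series as the NT line, viability after 48 h at 37 °C was determined by CellTiter-Glo luminescence and expressed as % activity.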
DT40 TDP1 no CPT = qHTS for Inhibitors of human tyrosyl-DNA phosphodiesterase 1 (TDP1): qHTS in cells in absence of CPT. DT40 Tdp1-/- hTDP1 cells, no CPT, ATP luminescence, 48 h. Potency, µM (doses to about 46.2 µM), for the others: at the top dose activity change, negative = growth inhibition, actives largely listed as inhibitors. 15% of 420,000 active. AID 686978, 2013; note: potency is the fitted concentration of half-maximal effect; nearly all actives have a fitted effect of over 55% in size
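Chicken DT40 Tdp1-/- cells stably complemented with human TDP1 were seeded at 400 cells/well with DMSO in place of 20 nM camptothecin. After compound pinning, cells grew at least 48 hr at 37 °C; viability read by CellTiter-Glo luminescence.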
HT1080-NT tox = kills 2HG-producing HT-1080-NT fibrosarcoma cells. HT-1080-NT fibrosarcoma viability, CellTiter-Glo ATP luminescence, 48 h. Potency, µM (titrated, usually from 46.1 µM), for inactives: top-dose activity, negative = less viability, most hits filed as cytotoxic. 1.6% of 360,000 active. AID 686970;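 note: NT is the 2HG producing partner of a matched IDH1 knockdown line; potency is the fitted concentration of half-maximal effect; 0% = DMSO-treated cells and -100% = media-only wells without cells; nearly all actives have a fitted effect of over 55% in size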
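A 48-hour cytotoxicity screen used HT-1080-NT cells plated 2 hours before compound delivery. ATP-based CellTiter-Glo luminescence measured viability, normalized to DMSO and no-cell controls.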
IL-1B inflam inh = blocks inflammasome-driven IL-1 beta release; THP-1 LPS/ATP IL-1B secretion, AlphaLISA, 16 h; active compounds read low; activity change, % at 57.5 µM; 4.7% of 360,000 active; in the data active = activity change below about -50%; inconclusive = mostly about -30% to -49%
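THP-1 cells pretreated 1 hr with compounds (up to 57.5 uM final), then stimulated with LPS (250 ng/mL final) plus ATP (1.25 mM final); secreted IL-1B measured by AlphaLISA after 16 hr, decreased signal indicating inhibition.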
Numbers without * were called inactive; u = inconclusive; x = no result shown; ! = not confirmed by another sample; [ ] = another dose, or the depositor's remark. Shown are actives, neighbours in structure and some others; about 19% of the full set was active somewhere. Unless noted, calls come from the whole dose curve; as a rule, active = well fitted curve in the direction sought with a large enough effect; inconclusive = small, poorly fitted or top-dose-only effect, or another doubt; inactive = no such curve, though single readings can be large; an effect the other way counts as inactive or inconclusive. Unless noted, % is set by controls: 0 for no effect and ±100 for the full control effect.

SMILES | TDP1 cell CPT | HT1080 IDH1KD tx | DT40 TDP1 no CPT | HT1080-NT tox | IL-1B inflam inh
Cc1ccc(N(CN2C(=O)c3ccccc3C2=O)C(=O)c2ccc([N+](=O)[O-])cc2[N+](=O)[O-])cc1 | -2.4% | 9.8% | 0.8% | 10.9% | 77.6
COc1ccc(CNC(=O)Cn2nc(C)c3nn(-c4ccc(Cl)cc4)c(C)c3c2=O)cc1 | 4.4% | x | -22.2% | x | x
CCCN(C)C[C@@H]1Oc2ncc(Br)cc2C(=O)N([C@@H](C)CO)C[C@H]1C | -9.7% | 15.4% | -20.2% | 7.2% | 23.1
O=C(NCc1ccccc1C(F)(F)F)c1cccc2c1C(=O)c1ccc(N3CCOCC3)cc1S2(=O)=O | -23.6% | -4.5% | -14.0% | 0.0% | 12.6
CCOC(=O)c1sc(C)c2c1NC(C)(c1cccs1)NC2=O (stereo not drawn) | u | u | u | -27.8% | -1.7
CC1CCN(C(=O)c2ccc(CSc3nc4ccncc4n3Cc3ccc(F)cc3)cc2)CC1 | 23.1µM* | -13.1% | u | -5.3% | -6.7
O=C(c1ccc(-c2ccc([N+](=O)[O-])cc2)o1)N1CCN(S(=O)(=O)c2cccs2)CC1 | 16.4µM* | -3.9% | 3.66µM* | -7.0% | -6.5
O=C(Nc1ccc([N+](=O)[O-])cc1)c1ccc(Cn2cc([N+](=O)[O-])cn2)cc1 | 18.4µM* | u | 13µM* | u | -7.7
Cc1ccc(S(=O)(=O)N2CCCCC2)cc1NC(=O)c1ccc2c(c1)OCO2 | u | -2.6% | u | -1.2% | -3.1
Cc1c(C)c2ccc(OC(C)C(=O)NCCCn3ccnc3)c(C)c2oc1=O (stereo not drawn) | -5.2% | 6.2% | 3.1% | -0.5% | -14.2
Cc1ccc(NC(=O)CN(C)C(=S)NC2CC2)cc1 | 0.1% | 24.3% | 1.7% | 12.7% | 16.3
O=C(Cn1nc(Br)nc1Br)c1ccccc1 | 0.8% | 16.0% | -3.5% | -0.8% | -11.2
O=c1cc(C(F)(F)F)[nH]c2ccccc12 | u | -25.6% | 20.6µM* | u | 0.0
CCCC(=O)NC(c1ccc(C(C)C)cc1)c1ccc2cccnc2c1O (stereo not drawn) | 5.17µM* | u | 2.31µM* | -9.3% | 146.2
O=C(CC(=O)c1ccccc1O)c1ccc(F)cc1 | 10.3µM* | u | 11.6µM* | u | 37.4
CCN(CC)CCCNC(=S)N(Cc1cccnc1)Cc1cc2cccc(C)c2[nH]c1=O | 2.3% | -14.9% | -19.6% | -7.5% | u
Cc1ccccc1S(=O)(=O)NC1OC(=O)C(Cl)=C1Cl (stereo not drawn) | 20.6µM* | -1.3% | u | 5.4% | -106.9*
O=C(CSc1nc2ccccc2c(=O)[nH]1)c1ccccc1 | 20.6µM* | -4.4% | 29.1µM* | -8.0% | 2.9
COc1ccc(NC(=O)C(=O)NCCN2CCN(C(=O)c3ccc(C(C)(C)C)cc3)CC2)cc1 | 16.4µM* | -16.8% | 16.4µM* | 10.7% | 18.4
Cc1nc(-c2ccccn2)sc1C(=O)O | -1.9% | 13.2% | -1.4% | 10.2% | -4.0
CC(=O)N1CCCc2ccc(NS(=O)(=O)c3ccc(C)c(C)c3)cc21 | 11.6µM*! | -1.7% | u | -10.6% | 29.4
C[C@@H]1CN([C@@H](C)CO)C(=O)CCCn2nncc2CO[C@@H]1CN(C)S(=O)(=O)c1cccs1 | 13.3% | 6.2% | u | 13.5% | 16.6
COC(=O)c1sccc1NC(=O)Cc1ccc(OC)c(OC)c1 | -24.5% | -3.7% | -5.5% | -5.1% | 23.1
COc1cc(/C=N/NC(=O)CCC(=O)Nc2ccc(Br)cc2)ccc1O | 4.7% | 1.5% | -17.1% | -1.2% | 2.9
CCOc1ccc(S(=O)(=O)N(CC)CC(=O)NCc2ccncc2)cc1C | -15.1% | 4.3% | -13.3% | 13.0% | -4.0
SMILES | TDP1 cell CPT | HT1080 IDH1KD tx | DT40 TDP1 no CPT | HT1080-NT tox | IL-1B inflam inh
CCn1ccnc1CN1CCc2c([nH]c3ccccc23)C1CC(C)C (stereo not drawn) | u | -8.7% | 16.4µM* | u | -4.3
Cc1cc(C)c(S(=O)(=O)N2CCN(C(=O)c3cc4ccccc4oc3=O)CC2)c(C)c1 | 20.6µM* | -1.4% | u | -3.2%[9.24 µM] | -17.4
Cc1cccc(NC(=S)N(Cc2cccs2)Cc2cc3cc(C)ccc3[nH]c2=O)c1 | 18.4µM* | 5.6% | 20.6µM* | 11.6% | 10.6
CC1(C)Cc2cccc(OCC(=O)OCC(=O)NCc3ccccc3)c2O1 | -8.7% | -2.6% | -15.2% | 2.3% | 0.0
O=C(NC1CCCCC1)C1CCN(c2cnccn2)CC1 | -10.4% | 0.8% | 0.2% | 0.3% | 5.0
O=C1NC[C@H](Cc2ccccc2)N(CC2CCN(CCc3ccc(-c4ccccc4)cc3)CC2)C1=O | 20.6µM* | -8.0% | 16.4µM* | -3.7% | -59.4*
O=C(/C=C/c1cccnc1)c1ccc(F)c(F)c1 | u | u | 16.4µM* | u | -74.8*
COc1cccc(-c2cc3nc(NCCN4CCCC4)n(C)c(=O)c3s2)c1 | u | u | 23.1µM* | u | u
COc1cc(NC(=O)COC(=O)c2n[nH]c3ccccc23)c(C)cc1[N+](=O)[O-] | u | -6.3% | u | -4.3% | 19.0
O=C(CSc1ccc(-c2ccc(F)cc2)nn1)N1CCCc2ccccc21 | 16.4µM* | 3.4% | u | -1.9% | 14.0
CC(C)C[C@H]1CNC(=O)C(=O)N1CC1CCN(CCc2ccc(-c3ccccc3)cc2)CC1 | -23.1% | 2.3% | -17.8% | -3.8% | -67.1*
Fc1ccccc1Cn1cc(C(=S)N2CCOCC2)c2ccccc21 | u | 2.7% | 16.4µM* | -8.1% | -25.0
Cc1ccc(NC(=O)COC(=O)C2CC3C=CC2C3)cc1S(=O)(=O)N1CCCCC1 (stereo not drawn) | u | -11.2% | u | -18.0% | u
CCC/C=C(\CCC)C(NC(=O)c1ccc(C(=O)OC)cc1)c1ccc(C(=O)OC)cc1 (stereo not drawn) | 9.2µM* | 0.4% | 7.31µM* | -25.5% | 32.5
CCN1C[C@@H]2[C@@H]3C(=O)N(Cc4ccccc4)C(=O)[C@@H]3[C@](Cc3ccccc3)(C1=O)N2C(=O)c1ccc(Cl)c(Cl)c1 | u | 2.1% | u | -2.6% | -29.4
Cc1cc(NO)nc(-c2ccc(Br)cc2)n1 | -21.8% | -7.9% | -38.4% | 10µM* | -4.4
Cc1nc2c(OCc3ccc(C#N)cc3)cccn2c1N(C)C(=O)CCC1CCCC1 | u | -20.9% | u | -7.3% | -55.3*
C[C@H](CO)N1C[C@H](C)[C@@H](CN(C)Cc2ccccc2)Oc2c(NC(=O)C3CCCCC3)cccc2C1=O | u | -19.0% | u | -20.1% | -71.7*
CN(CC(=O)Nc1ccc(F)cc1)CC(=O)Nc1ccc(F)c(F)c1F | -0.1% | -16.6% | -27.4% | -18.9% | 0.1
COc1cc(OC)c2ccc(=O)oc2c1C(CC(=O)N1CCOCC1)c1ccc(N(C)C)cc1 (stereo not drawn) | -18.3% | 3.2% | -0.6% | 0.6% | -1.8
CCCCn1c(-c2ccc(C(C)(C)C)cc2)nc2cc3[nH]c(=O)c(C(C)C)nc3cc21 | u | 5.9% | 14.6µM* | 1.4% | 27.2
C=C[C@H](N)CCC(=O)O | -18.0% | x | -1.2% | x | x
CCCNC(=O)CCCCn1c(=S)[nH]c2c([nH]c3ccc(OC)cc32)c1=O | 5.8µM* | 3.6% | 5.8µM* | -0.9% | 6.4
CCOC(=O)C1CCN(C(c2cc3ccc(C)c(C)c3[nH]c2=O)c2nnnn2C2CCCCC2)CC1 (stereo not drawn) | u | u | u | -6.2% | -9.4
